# Results published in PubChem BioAssay (NCI).
# The panel holds about 83,000 compounds, 20% with a hit somewhere; the sample as a whole holds those more often.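 Values shown are percent growth following 48 h exposure of cells in 96-well plates to a single concentration of compound; below 10 was considered active.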 Values without a mark were called inactive. Calls of active or inactive are those of the source.
# How the values were obtained:
# Experiment in all cases: NCI-60 one-dose screen, 48 h (100 = growth as untreated, 0 = no growth, -100 = all killed)
# Conditions in all cases: 10 µM unless noted
# HCT-15 colon = tested on: HCT-15 colon
# HT29 colon = tested on: HT29 colon
# SNB-75 CNS = tested on: SNB-75 CNS
# SNB-19 CNS = tested on: SNB-19 CNS
# U251 CNS = tested on: U251 CNS
# PC-3 prostate = tested on: PC-3 prostate
# SK-MEL-5 melanoma = tested on: SK-MEL-5 melanoma
# UACC-62 melanoma = tested on: UACC-62 melanoma
# LOX IMVI melanoma = tested on: LOX IMVI melanoma
# SK-MEL-28 melanoma = tested on: SK-MEL-28 melanoma
Structure (SMILES),growth (HCT-15 colon),growth (HT29 colon),growth (SNB-75 CNS),growth (SNB-19 CNS),growth (U251 CNS),growth (PC-3 prostate),growth (SK-MEL-5 melanoma),growth (UACC-62 melanoma),growth (LOX IMVI melanoma),growth (SK-MEL-28 melanoma)
CCOC(CNC(=O)c1cccc([N+](=O)[O-])c1)OCC,99.7%,111%,82.6%,103%,97.6%,102%,89.2%,88%,89.1%,106%
CCOC(=O)COc1c(C)cc(SSc2cc(C)c(OCC(=O)OCC)c(C)c2)cc1C,88.8%,97.8%,87.9%,109%,75.4%,65.2%,94.6%,87.3%,103%,100%
COc1cc2c(c(OC)c1)C1c3cc(OC)ccc3NC(=O)N1CC2 (stereo not given),49.7%,32.3%,83.2%,87.5%,74.9%,77.7%,82.2%,66%,89.7%,88.9%
O=C(O)CSCc1nnc2n(Cc3ccccc3)c(=O)c3c4c(sc3n12)CCCC4,101%,111%,87.4%,97.3%,102%,101%,103%,75.4%,88.1%,131%
COC(=O)[C@H](CC(C)C)NC(=O)NC(=O)NC(=O)CI,-36% (active),-43.2% (active),102%,92%,90.6%,78.3%,92.6%,86.4%,-78.6% (active),89.6%
COc1ccc(/C=C/C=C\C(=O)c2ccc(-n3ccnc3)cc2)cc1,91.3%,93.4%,90.8%,87.6%,83.3%,88.8%,88.6%,79.1%,93.5%,104%
COc1cc(Cl)cc(-c2nn(C(=O)NS(=O)(=O)c3ccccc3)cc2-c2ccncc2)c1,111%,41.1%,3.59% (active),105%,81.5%,91.4%,93.3%,82.7%,59.1%,98.7%
Nc1ccc(Cl)c([N+](=O)[O-])c1,87.8%,106%,89.3%,108%,99.1%,88.3%,97.6%,80.1%,66.9%,100%
COc1cc(NCc2ccccc2O)c2ncccc2c1,77.8%,102%,64.5%,92.8%,98.9%,83.6%,101%,95%,83.9%,111%
COc1cc2c(c(Br)c1N)-c1cc(Br)c(N)cc1C2=O,81.3%,86.2%,25.9%,69.1%,57.3%,93.2%,56.5%,74.9%,68.8%,81.4%
C=C(C)[C@@H]1CC[C@]2(C(=O)NCCNCCNCCN)CC[C@]3(C)[C@H](CC[C@@H]4[C@@]5(C)CCC(=O)C(C)(C)[C@@H]5CC[C@]43C)[C@@H]12,-36.6% [100 µM] (active),-77.4% [100 µM] (active),-41.5% [100 µM] (active),-78.5% [100 µM] (active),-81.8% [100 µM] (active),-24.6% [100 µM] (active),-86.2% [100 µM] (active),-77.9% [100 µM] (active),-68.2% [100 µM] (active),-73.9% [100 µM] (active)
CCCC[C@@H](C=O)NC(=O)[C@H](CC(C)C)NC(=O)[C@H](CC(C)C)NC(=O)OCc1ccccc1,8.85% (active),-19.4% (active),-45.1% (active),22.1%,5.84% (active),5.37% (active),-71% (active),-38% (active),-65.2% (active),-21.7% (active)
COc1ccc(C(=O)CSc2nnc(-c3cc(-c4ccccc4)nc4ccccc34)o2)cc1,103%,113%,102%,94.3%,103%,105%,105%,98%,101%,109%
O=C(O)c1cn(C2CC2)c2cc(N3CCN(Cc4cc(Cl)ccc4O)CC3)c(F)cc2c1=O,45.7%,44.9%,67.6%,60.2%,36.6%,54.7%,58.8%,54.9%,57.1%,71.7%
COc1cc(C)cc2oc3oc(=O)c(-c4nc5ccccc5s4)cc3c(=O)c12,102%,103%,79.3%,92.9%,93.4%,94.1%,99.5%,67.7%,94.1%,93.2%
NC(=O)c1cccc(-c2ccc(S(=O)(=O)Nc3ccc4c(c3)N(C(=O)C3CC3)CCC4)cc2)c1,91.9%,13.6%,11.9%,48.3%,31.3%,40%,11.4%,26.7%,41.6%,51.7%
CCN1CCN(CC(=O)Nc2nc3ccc(NCc4ccc(Cl)cc4)cc3s2)CC1,0.991% (active),19.6%,103%,79.6%,58.2%,52.7%,-37.9% (active),-12% (active),16.9%,24.7%
C=C(C)[C@@H]1CC[C@]2(C(N)=O)CC[C@]3(C)[C@H](CC[C@@H]4[C@@]5(C)CC[C@H](O)C(C)(C)[C@@H]5CC[C@]43C)[C@@H]12,6.36% [100 µM] (active),-49.5% [100 µM] (active),-39.1% [100 µM] (active),1.3% [100 µM] (active),-69.3% [100 µM] (active),-24.5% [100 µM] (active),-39.6% [100 µM] (active),-23.2% [100 µM] (active),-72.8% [100 µM] (active),0.379% [100 µM] (active)
Cc1cccc(C[C@H](NC(=O)Nc2ccc(Cl)cc2F)C(=O)N[C@@H]2C(=O)N3C[C@H](O)C[C@H]3C(=O)N3CCN(C)C[C@H]3C(=O)N[C@@H](C)C(=O)N3C[C@H](C)C[C@H]3C(=O)O[C@H]2C)c1,105%,36%,18.8%,22.5%,23.5%,19.6%,40.7%,28.3%,40.9%,42.4%
C1=C[C@H]2O[C@@H]1c1ccc3[nH]ccc3c12,78.8%,87.7%,83.4%,96.8%,103%,98%,90.4%,78.8%,100%,94%
CC(C)C1=NOC(=O)C1=Cc1cn(-c2ccccc2)nc1-c1cccc([N+](=O)[O-])c1,60.4%,70.5%,86.5%,74.2%,66.7%,73%,90%,83.9%,0.102% (active),93.4%
O=C(N=c1n(-c2ccccc2)nc2n1CCN2C1=NCCN1C(=O)c1ccc(Cl)cc1)c1ccc(Cl)cc1,57%,59.7%,68.8%,85.8%,72.8%,47.5%,70.9%,73.6%,86.6%,88.8%
O=C(Nc1cc(F)cc2cccnc12)c1cnc(N2CCNCC2)cn1,40.5%,36.8%,82.7%,87.7%,63.6%,63%,91.1%,101%,65.8%,97.4%
CCOC(=O)C(c1ccccc1)N1C(=O)c2ccccc2C1=O (stereo not given),97.3%,102%,91.1%,100%,93.8%,98.4%,100%,95%,91.4%,99.2%
